Where a name gives a salt, the structure may show the parent alone. ± gives the standard deviation of the averaged measurements.
Columns and labels:
Conditions in all cases: concentration: 10 µM; 24 h
HCC1569 [1] = experiment: cell number relative to DMSO (% of DMSO); higher = more cells (less growth inhibition / toxicity)
Summary of the method: (§1)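 Using 384-well plates with 800 cells per well in RPMI plus 10% FBS, HCC1569 and TDF cells were exposed to compounds at 10 µM, in triplicate, for 24 h at 37 °C. Imaging of six fields per well at ×10 followed H1.0 and DAPI staining. The reported quantity, H1.0 nuclear intensity or cell number, is a median of replicates given as percent of the plate control, and HCC1569 values were smoothed for positional effects.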

TDF [2] = experiment: as above
Summary of the method: as §1

TDF [3] = experiment: H1.0 immunofluorescence intensity relative to DMSO (% of DMSO); higher = stronger H1.0 induction, active = 120 or more
Summary of the method: as §1

HCC1569 [4] = experiment: H1.0 immunofluorescence intensity relative to DMSO (% of DMSO); higher = stronger H1.0 induction, active = 140 or more
Summary of the method: as §1
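For H1.0 immunofluorescence intensity relative to DMSO in this document: TDF is a line of transformed human dermal fibroblasts of mesenchymal origin.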
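For cell number relative to DMSO in this document: TDF denotes transformed human dermal fibroblasts of mesenchymal origin.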

Row | Compound | cell number (HCC1569 [1]) | cell number (TDF [2]) | H1.0 immunofluorescence intensity (TDF [3]) | H1.0 immunofluorescence intensity (HCC1569 [4])
1 | CC12CCC(=O)C=C1CCC1C2C(O)CC2(C)C1CCC2(O)C(=O)CO (centres undefined) [Hydrocortisone] | 98.68 ± 0.34 | 102 ± 9.9 | 86.3 (inactive) | 105 (inactive)
2 | Clc1ccc(C(Cn2ccnc2)OCc2csc3c(Cl)cccc23)c(Cl)c1 (centres undefined) [Sertaconazole] | 95 | 97.9 | 91.4 (inactive) | 114 (inactive)
3 | CCc1cccc2c3c([nH]c12)C(CC)(CC(=O)O)OCC3 (centres undefined) [Etodolac] | 98.6 | 101 | 97 (inactive) | 105 (inactive)
4 | CCOC(=O)[C@H](CCc1ccccc1)N[C@@H](C)C(=O)N1C(=O)N(C)C[C@H]1C(=O)O.Cl | 107 | 99.6 | 100 (inactive) | 92.3 (inactive)
5 | CNCCC(Oc1ccccc1OC)c1ccccc1.Cl (centres undefined) [Nisoxetine hydrochloride] | 98.6 | 111 | 99.4 (inactive) | 101 (inactive)
6 | CNC(=C[N+](=O)[O-])NCCSCc1ccc(CN(C)C)o1.Cl [Ranitidine.HCl] | 110 | 106 | 95.3 (inactive) | 103 (inactive)
7 | CC1CNCCN1S(=O)(=O)c1cccc2cnccc12.Cl.Cl (centres undefined) [H-7 dihydrochloride] | 96.8 | 100 | 107 (inactive) | 95 (inactive)
8 | CS(=O)(=O)N1CCN(Cc2cc3nc(-c4cccc5[nH]ncc45)nc(N4CCOCC4)c3s2)CC1 | 57.3 | 77.8 | 85.3 (inactive) | 137 (inactive)
9 | Cc1cc(CS(=O)(=O)c2ccccc2)cc(OCc2ccc(CN3CCC[C@@H]3CO)cc2)c1 [PF-543 hydrochloride] | 95.8 | 90.2 | 102 (inactive) | 122 (inactive)
10 | CCOC(=O)C1=C(C)NC(C)=C(C(=O)OC)C1c1cccc([N+](=O)[O-])c1 (centres undefined) [Nitrendipine] | 97.8 ± 5.5 | 101 ± 10 | 101 (inactive) | 122 (inactive)
11 | N#CC(=Cc1ccc(O)cc1)C(N)=C(C#N)C#N [Tyrphostin AG 112] | 101 | 109 | 95.7 (inactive) | 81 (inactive)
12 | COc1cc(-c2oc3cc(O)cc(O)c3c(=O)c2O)ccc1O [Isorhamnetine] | 97.1 | 97.1 | 97.1 (inactive) | 116 (inactive)
13 | CON=C(C(=O)NC1C(=O)N2C(C(=O)[O-])=C(CSc3nc(=O)c([O-])nn3C)CSC12)c1csc(N)n1.[Na+].[Na+] (centres undefined) [Ceftriaxone sodium] | 101 | 99.8 | 99.3 (inactive) | 94 (inactive)
14 | Br.CN1CCc2cc(O)c(O)cc2C1Cc1ccc(O)c(O)c1.O.O.O (centres undefined) | 105 | 108 | 93.9 (inactive) | 89.2 (inactive)
15 | CNCC(O)C(O)C(O)C(O)CO (centres undefined) [Meglumine] | 103 | 120 | 99.3 (inactive) | 92.4 (inactive)
16 | CC(C=Cc1cccc(Oc2ccc(F)cc2)c1)N(O)C(N)=O (centres undefined) | 102 | 101 | 102 (inactive) | 89.2 (inactive)
17 | O=C(CCCN1CC=C(n2c(=O)[nH]c3ccccc32)CC1)c1ccc(F)cc1 [Droperidol] | 107 | 98.1 | 91.1 (inactive) | 89.2 (inactive)
18 | CC(C)COCC(CN(Cc1ccccc1)c1ccccc1)N1CCCC1.Cl (centres undefined) [Bepridil hydrochloride] | 99.7 | 103 | 92.8 (inactive) | 88.7 (inactive)
19 | Br.Br.N=C(N)SCCc1ccc(CCSC(=N)N)cc1 [1,4-PBIT dihydrobromide] | 96.8 | 101 | 92 (inactive) | 105 (inactive)
20 | COC(=O)c1ccc(O)c2[nH]c3c(C=O)c(O)cc(=O)c-3nc12 [Lomofungin] | 105 | 117 | 94.3 (inactive) | 101 (inactive)
21 | Cn1cc(-c2ccc3nnc(C(F)(F)c4ccc5ncccc5c4)n3n2)cn1 | 102 | 96 | 96.1 (inactive) | 101 (inactive)
22 | CCN(CC)C(=S)SSC(=S)N(CC)CC [Tetraethylthiuram disulfide] | 97.2 | 54 | 120 (inactive) | 102 (inactive)
23 | CC(C)(C)c1cnc(CSc2cnc(NC(=O)C3CCNCC3)s2)o1 | 105 | 102 | 95 (inactive) | 100 (inactive)
24 | CC(C)NCC(O)COc1ccc(CC(N)=O)cc1 (stereo not drawn) [S(-)-Atenolol] | 101 | 105 | 92.2 (inactive) | 96.4 (inactive)
25 | CC(CN1c2ccccc2Sc2ccccc21)N(C)C.Cl (centres undefined) | 105 | 105 | 110 (inactive) | 112 (inactive)
26 | COC1C=COC2(C)Oc3c(C)c(O)c4c(c3C2=O)C(=O)C(=CNN2CCN(C)CC2)C(=C4O)NC(=O)C(C)=CC=CC(C)C(O)C(C)C(O)C(C)C(OC(C)=O)C1C (centres undefined) [Rifampicin] | 104.2 ± 0.92 | 106 ± 1.9 | 94.5 (inactive) | 103 (inactive)

Row | Compound | cell number (HCC1569 [1]) | cell number (TDF [2]) | H1.0 immunofluorescence intensity (TDF [3]) | H1.0 immunofluorescence intensity (HCC1569 [4])
27 | Cc1cc(I)ccc1Nc1c(C(=O)NOCC2CC2)cc(F)c(F)c1F | 97.2 | 95.6 | 91.1 (inactive) | 116 (inactive)
28 | COc1c(O)cc2c(c1O)C1OC(CO)C(O)C(O)C1OC2=O (centres undefined) [Bergenin] | 99 | 107 | 91.7 (inactive) | 93.5 (inactive)
29 | CC[N+](CC)(CC)CCOc1cccc(OCC[N+](CC)(CC)CC)c1OCC[N+](CC)(CC)CC [Gallamine] | 101 | 107 | 93.8 (inactive) | 104 (inactive)
30 | CC(C)c1cc(C(C)C)c(CC(=O)NS(=O)(=O)Oc2c(C(C)C)cccc2C(C)C)c(C(C)C)c1 | 94.4 | 103 | 89.8 (inactive) | 110 (inactive)
31 | O=[N+]([O-])c1cc(S(=O)(=O)Nc2ccc(O)c3ccccc23)ccc1Cl [4-chloro-N-(4-hydroxy-1-naphthyl)-3-nitrobenzenesulfonamide] | 85.3 | 76.6 | 106 (inactive) | 115 (inactive)
32 | NC(Cc1ccc(Cl)cc1)C(=O)O (racemic) | 101 | 106 | 88.6 (inactive) | 87.6 (inactive)
33 | O=C(C=Cc1ccc(O)c(O)c1)c1ccc(OC2OC(CO)C(O)C(O)C2O)c(O)c1O (centres undefined) [Marein] | 99.4 | 108 | 92 (inactive) | 91.5 (inactive)
34 | CNCCCN1c2ccccc2CCc2ccccc21.Cl [Desipramine hydrochloride] | 102 | 97.5 | 98.7 (inactive) | 92.6 (inactive)
35 | O=C(O)c1cc(-c2ccc(F)cc2F)ccc1O [Diflunisal] | 102 | 100 | 96.1 (inactive) | 115 (inactive)
36 | O=NN(CCCl)C(=O)NC1CCCCC1 [Lomustine] | 104 | 85 | 102 (inactive) | 99.7 (inactive)
37 | Cc1cc(C2CCCCC2)n(O)c(=O)c1.NCCO [Ciclopirox ethanolamine] | 78.7 | 58.8 | 93.2 (inactive) | 102 (inactive)
38 | N[C@@H](Cc1c[nH]c2ccc(O)cc12)C(=O)O [5-Hydroxy-L-tryptophan] | 98.1 | 94.8 | 93 (inactive) | 116 (inactive)
39 | Clc1ccc(CON=C(Cn2ccnc2)c2ccc(Cl)cc2Cl)c(Cl)c1 [Oxiconazole] | 99.8 | 101 | 98.4 (inactive) | 113 (inactive)
40 | CC(C=CC1=C(C)CCCC1(C)C)=CC=CC(C)=CC(=O)Nc1ccc(O)cc1 [4-Hydroxyphenylretinamide] | 89.9 | 112 | 95.7 (inactive) | 120 (inactive)
41 | COc1nccc(-c2c(-c3ccc(F)cc3)ncn2C2CCNCC2)n1 | 93.7 | 104 | 84.3 (inactive) | 99.5 (inactive)
42 | Cl.O=C(O)C1=CCCNC1 [Guvacine hydrochloride] | 97.8 | 99.1 | 103 (inactive) | 91.1 (inactive)
43 | CC(=O)OC1CC2CCC3C(CCC4(C)C3CC([N+]3(C)CCCCC3)C4OC(C)=O)C2(C)CC1N1CCCCC1 (centres undefined) [Vecuronium] | 103 | 95.7 | 99.2 (inactive) | 110 (inactive)
44 | CC12CCC3c4ccc(O)cc4CCC3C1CCC2O (stereo not drawn) [beta-Estradiol] | 90.6 | 89.3 | 101 (inactive) | 95.3 (inactive)
45 | CCC(=C(CC)c1ccc(O)cc1)c1ccc(O)cc1 [Diethylstilbestrol] | 99.3 | 92.6 | 99 (inactive) | 111 (inactive)
46 | CC(C)COCC(CN(Cc1ccccc1)c1ccccc1)N1CCCC1.Cl (centres undefined) [Bepridil.HCl] | 102 | 103 | 93.1 (inactive) | 99.1 (inactive)
47 | Oc1cc2c(cc1O)CN(C(=S)NCCc1ccc(Cl)cc1)CCC2 [Capsazepine] | 106 | 112 | 91.8 (inactive) | 86.2 (inactive)
48 | COC(=O)C1C(O)CCC2CN3CCc4c([nH]c5ccccc45)C3CC21.Cl (centres undefined) [Rauwolscine] | 103 | 99.5 | 95.5 (inactive) | 95.6 (inactive)
49 | O=C1CCN(c2ccccc2)N1 [Phenidone] | 106 | 97.6 | 92.2 (inactive) | 98.8 (inactive)
50 | COC(=O)c1c(-c2cc(OC)c(OC)c(OC)c2)c2ccc(OCc3ccccn3)cc2c(=O)n1-c1ccc(N)cc1.O=S(=O)(O)O | 100 | 113 | 95.1 (inactive) | 102 (inactive)
51 | Cl.c1ccc(-n2c(C3=NCCN3)cc3ccccc32)cc1 | 98.8 | 92.4 | 105 (inactive) | 101 (inactive)
